# Bioassay records: PubChem BioAssay, several laboratories
# The list is not random: actives were taken first. Their share in the collection is about 2.4%.
# NadD inh = blocks S. aureus nicotinate mononucleotide adenylyltransferase; inhibition, % at 20 µM; purified NadD enzyme, colorimetric absorbance read-out; AID 602399; actives 0.78% (n = 360,000); in the data active = inhibition above about 26%
# PP1 inh = counter-screen for PP5 inhibitors: inhibitors of human PP1-alpha | actives 0.9% (n = 320,000) | purified PP1alpha, OMFP fluorescence | inhibition, % at 6.7 µM;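 active = inhibition above the mean inhibition of all tested compounds plus 3 SD, computed separately for each screening campaign, cut at about 15% in these data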
# Rpn11 block = blocks the human proteasome subunit Rpn11; O00487; human 26S proteasome, Ub4-pepOG fluorescence polarization; 20S core pre-blocked with epoxomicin; inhibition, % at 20 µM; actives 0.59% (n = 360,000); AID 588493;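 active = inhibition at 20 µM, scaled to each plate's controls, above about 33%, limit read from the data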
# PREPL inh = inhibits the human prolyl oligopeptidase-like enzyme | Q4J6C6 | recombinant PREPL, fluorescence polarization activity-based probe | inhibition, % at 5.96 µM | actives 0.68% (n = 320,000) | AID 2751; in the data active = inhibition above about 43%;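 note: 0% = enzyme with DMSO and 100% = wells lacking enzyme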
# Target sequence (Q4J6C6 whole entry, looked up): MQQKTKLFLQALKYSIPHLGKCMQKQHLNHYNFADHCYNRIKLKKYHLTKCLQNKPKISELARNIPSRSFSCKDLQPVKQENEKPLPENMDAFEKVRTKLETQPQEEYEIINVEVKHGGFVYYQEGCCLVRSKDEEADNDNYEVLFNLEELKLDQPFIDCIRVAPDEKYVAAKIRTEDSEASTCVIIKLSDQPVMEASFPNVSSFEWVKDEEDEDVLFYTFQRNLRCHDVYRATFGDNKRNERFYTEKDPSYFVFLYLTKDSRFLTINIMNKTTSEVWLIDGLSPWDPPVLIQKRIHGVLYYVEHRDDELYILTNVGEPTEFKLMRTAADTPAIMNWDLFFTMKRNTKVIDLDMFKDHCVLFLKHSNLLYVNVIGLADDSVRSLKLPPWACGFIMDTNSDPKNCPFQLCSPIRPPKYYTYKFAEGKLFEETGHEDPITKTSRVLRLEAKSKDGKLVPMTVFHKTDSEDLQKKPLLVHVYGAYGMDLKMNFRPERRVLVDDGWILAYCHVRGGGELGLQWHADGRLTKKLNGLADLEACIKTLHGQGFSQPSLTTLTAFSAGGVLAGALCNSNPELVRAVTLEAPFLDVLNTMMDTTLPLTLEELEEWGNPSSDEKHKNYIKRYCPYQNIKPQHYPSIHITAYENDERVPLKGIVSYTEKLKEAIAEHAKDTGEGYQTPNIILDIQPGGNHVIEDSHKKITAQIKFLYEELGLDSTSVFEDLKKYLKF
# PP5 primary = PP5 (human) phosphatase inhibition; P53041; purified PP5c, OMFP substrate fluorescence; inhibition, % at 6.7 µM; actives 0.18% (n = 320,000);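 active = inhibition above the campaign's mean inhibition across all tested compounds plus 3 SD, cut at about 9.5% in these data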;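 note: 0% = DMSO only and 100% = 100 µM cantharidin control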
# Active calls of the source: *; · = no result given.
SMILES,NadD inh,PP1 inh,Rpn11 block,PREPL inh,PP5 primary
O=C1Nc2ccccc2C(O)(C(=O)NCc2ccco2)N1c1ccc(Cl)c(Cl)c1 (centres undefined),6,-2,-2,9,-8
N#C/C(=C\C=C\c1ccccc1)c1nc(-c2ccc3c(c2)OCO3)cs1,8,-2,-29,5,-1
COc1cc(OC)c(C(=O)N/N=C/c2ccoc2)cc1OC,-2,-3,-6,9,-5
O=C(CSc1nnc(CNc2ccc(F)cc2)o1)N1c2ccccc2Sc2ccccc21,-3,5,2,1,4
Cc1ccc(CN2C(=O)C3CCCN3c3ccc(S(=O)(=O)N4CCOCC4)cc32)cc1 (centres undefined),·,24*,·,-5,-1
CN1CCc2c(sc3nc(NN)n(-c4ccc(Cl)cc4)c(=O)c23)C1,12,7,46*,23,1
Cc1ccc(-n2c(C)cc(/C=N/NC(=O)Cn3c4ccccc4c(=O)c4ccccc43)c2C)cc1,37*,14,9,-19,-2
CC(=O)N/C(=C\c1ccccc1)C(=O)OCC(=O)Nc1ccc(C)c(S(=O)(=O)N(C)C)c1,2,·,4,-2,·
COc1cc(/C=C2\SC(=O)N(c3ccc(Cl)cc3)C2=O)cc([N+](=O)[O-])c1O,60*,·,29,·,·
CCOC(=O)c1cnc2nc(Cc3ccccc3)[nH]n2c1=O,-2,-3,-5,-1,1
O=C(/C=C/c1ccc(Br)o1)OCc1nc2ccsc2c(=O)[nH]1,53*,-4,·,-4,-1
CCCCn1nnnc1C(c1cc2ccccc2o1)N1CCN(CC(=O)NC(C)C)CC1 (centres undefined),-5,·,·,·,·
CCOc1ccc(NC(=S)NC(=O)/C=C/c2ccc(C)cc2)c([N+](=O)[O-])c1,6,2,3,-11,0
CCC(CC)c1nc(C(N)=O)c2[nH]c(=O)n(-c3ccc(OC)c(OC)c3)c2n1,1,-2,-2,-1,-1
CC(C)C[C@H]1CN([C@@H](Cc2ccccc2)CN2CCC[C@@H]2CN2C(=O)C(=O)NC[C@@H]2Cc2ccc(O)cc2)C(=O)C(=O)N1CC1CCCCC1,12,·,-10,·,·
O=c1[nH]c(CSc2nc3ccccc3o2)nc2c1cnn2-c1ccccc1,12,16*,12,-17,1
CC(/C=C/c1ccc(N(C)C)cc1)=N\N=C1\NC(=O)CC(C(=O)Nc2ccccc2)S1 (centres undefined),49*,2,·,22,4
C=CCN(c1ccccc1)S(=O)(=O)c1cccc(C(=O)Nc2nc3ccccc3[nH]2)c1,16,17*,1,-28,-3
CC(=O)Nc1ccc(-c2csc(NC(=O)C3CC(=O)N(c4ccc5c(c4)OCCO5)C3)n2)cc1 (centres undefined),13,16*,-1,-9,4
C/C(CC(=O)Nc1ccc(OCc2ccccc2)cc1)=N\NC(=O)C(=O)Nc1ccccc1C,12,16*,-4,8,0
COc1cc(/C=C2/SC(=S)N(Cc3ccccc3)C2=O)ccc1O,-3,-2,·,-27,-1
CCCCCCCCn1ccc(=N)cc1,-1,-2,-3,3,0
COC(=O)c1cccc2c(C(=O)O)cc(-c3ccccc3)nc12,4,·,-6,·,·
COc1ccc(CN2C(=O)C(CC(C)C)Nc3ncnc(N4CCCCC4)c32)cc1 (centres undefined),1,16*,-1,1,3
CCOC(=O)C1CCCN(C(=O)c2cc(C)oc2C)CC1 (centres undefined),1,·,-5,·,·
SMILES,NadD inh,PP1 inh,Rpn11 block,PREPL inh,PP5 primary
CNc1ccc2c3c(cccc13)C(=O)N(C)C2=O,-5,-42,-247,64*,-26
COc1cc(OC)c(C2C(C(=O)Nc3ccccc3)=C(C)Nc3ncnn32)cc1OC (centres undefined),5,-7,-2,7,0
CN(/N=C/c1ccc(O)cc1O)c1nc(-c2ccccc2)cc(-c2ccccc2)n1,33*,1,4,28,5
COc1ccc(OC)c(NC(=O)/C=C/c2ccc(S(=O)(=O)N3CCOCC3)cc2)c1,3,·,1,·,·
COc1ccc(-c2nnc(SCC(=O)Nc3cc(C)on3)o2)cc1,-6,-3,3,-1,-2
CCc1cc(C(=O)N=Nc2c(O)[nH]c3ccc([N+](=O)[O-])cc23)c2ccccc2n1,27,16*,3,15,1
CC(C)C[C@H]1CN(CCCC[C@H]2CNC(=O)C(=O)N2CCc2ccc(O)cc2)C(=O)C(=O)N1CCC1CCCCC1,21,·,·,·,·
CCOC(=O)C(C(=O)OCC)C1OC(=O)c2cc3c(cc21)C(=O)OC3C(C(=O)OCC)C(=O)OCC (centres undefined),-2,-3,-4,3,0
